# In PubChem BioAssay (EPA / NIEHS):
# Results filed as inconclusive are left out. The source made the active and inactive calls. Rule for the calls, unless noted: active = hit-call score of the fitted dose curve at least 0.9, where 1 is the maximum; inactive = score below 0.9.
# Key:
# [1] = CCTE_Harrill_HTTr_Viability_DMEM_6hr: (Pilot) CCTE's 6-hour Cell Viability Assessment for the High-Throughput Transcriptomics (HTTr) Platform, in MCF-7 cells cultured in DMEM + 10% fetal bovine serum, Harrill Lab (AID 2283973)
# Summary of the method: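 MCF-7 cells in DMEM + 10% FBS, eight-point dilution series, 6 h exposure. Membrane integrity by propidium iodide exclusion with high-content imaging; bidirectional fit versus DMSO.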
# [2] = CCTE_Harrill_HTTr_Viability_DMEM_12hr: (Pilot) CCTE's 12-hour Cell Viability Assessment for the High-Throughput Transcriptomics (HTTr) Platform, in MCF-7 cells cultured in DMEM + 10% fetal bovine serum, Harrill Lab (AID 2283974)
# Summary of the method: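 MCF-7 cells in DMEM + 10% FBS exposed 12 h to an eight-point dilution series; membrane integrity scored by propidium iodide exclusion with high-content imaging, bidirectional fitting versus DMSO.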
# [3] = CCTE_Harrill_HTTr_Viability_DMEM_24hr: (Pilot) CCTE's 24-hour Cell Viability Assessment for the High-Throughput Transcriptomics (HTTr) Platform, in MCF-7 cells cultured in DMEM + 10% fetal bovine serum, Harrill Lab (AID 2283975)
# Summary of the method: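 MCF-7 cells in DMEM with 10% FBS exposed for 24 hours to an eight-point dilution series. Membrane integrity by propidium iodide exclusion with high content imaging; bidirectional fit against DMSO.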
# [4] = CCTE_Harrill_HTTr_Viability_PRF_DMEM_6hr: (Pilot) CCTE's 6-hour Cell Viability Assessment for the High-Throughput Transcriptomics (HTTr) Platform, in MCF-7 cells cultured phenol red-free DMEM + 10% charcoal-stripped fetal bovine serum, Harrill Lab (AID 2283976)
# Summary of the method: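 MCF-7 cells in phenol red-free DMEM with 10% charcoal-stripped FBS exposed 6 hours to an eight-point dilution series. Propidium iodide exclusion imaged; curves fitted bidirectionally against DMSO.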
# [5] = CCTE_Harrill_HTTr_Viability_PRF_DMEM_12hr: (Pilot) CCTE's 12-hour Cell Viability Assessment for the High-Throughput Transcriptomics (HTTr) Platform, in MCF-7 cells cultured in phenol red-free DMEM + 10% charcoal-stripped fetal bovine serum, Harrill Lab (AID 2283977)
# Summary of the method: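 MCF-7 cells in phenol red-free DMEM with 10% charcoal-stripped FBS exposed 12 hours to an eight-point dilution series. Viability assessed by high-content imaging of propidium iodide exclusion; bidirectional fit versus DMSO.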
# [6] = CCTE_Harrill_HTTr_Viability_PRF_DMEM_24hr: (Pilot) CCTE's 24-hour Cell Viability Assessment for the High-Throughput Transcriptomics (HTTr) Platform, in MCF-7 cells cultured in phenol red-free DMEM + 10% charcoal-stripped fetal bovine serum, Harrill Lab (AID 2283980)
# Summary of the method: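 MCF-7 cells in phenol red-free DMEM with 10% charcoal-stripped FBS, eight-point dilution series, 24 h exposure. Membrane integrity by propidium iodide exclusion with high content imaging; bidirectional fit vs DMSO.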
# [7] = CCTE_Harrill_HTTr_Apoptosis_DMEM_6hr: (Pilot) CCTE's 6-hour Apoptosis Assessment for the High-Throughput Transcriptomics (HTTr) Platform, in MCF-7 cells cultured in DMEM + 10% fetal bovine serum, Harrill Lab (AID 2283981)
# Summary of the method: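 Caspase-3/7 activation read by high content imaging with CellEvent Caspase 3/7 Green in MCF-7 cells (DMEM + 10% FBS), 6 h after dosing; eight-point dilution series. Bidirectional fitting relative to DMSO baseline.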
# [8] = CCTE_Harrill_HTTr_Apoptosis_DMEM_12hr: (Pilot) CCTE's 12-hour Apoptosis Assessment for the High-Throughput Transcriptomics (HTTr) Platform, in MCF-7 cells cultured in DMEM + 10% fetal bovine serum, Harrill Lab (AID 2283982)
# Summary of the method: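 MCF-7 cells in DMEM + 10% FBS, exposed 12 h to an eight-point dilution series; caspase-3/7 activation imaged with CellEvent Green. Bidirectional fit versus DMSO.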
# [9] = CCTE_Harrill_HTTr_Apoptosis_DMEM_24hr: (Pilot) CCTE's 24-hour Apoptosis Assessment for the High-Throughput Transcriptomics (HTTr) Platform, in MCF-7 cells cultured in DMEM + 10% fetal bovine serum, Harrill Lab (AID 2283983)
# Summary of the method: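 MCF-7 cells in DMEM + 10% FBS, eight-point dilution series, 24 h exposure. Caspase-3/7 activation imaged by high-content imaging with CellEvent Caspase 3/7 Green. Bidirectional curve fitting against DMSO baseline.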
# [10] = CCTE_Harrill_HTTr_Apoptosis_PRF_DMEM_6hr: (Pilot) CCTE's 6-hour Apoptosis Assessment for the High-Throughput Transcriptomics (HTTr) Platform, in MCF-7 cells cultured phenol red-free DMEM + 10% charcoal-stripped fetal bovine serum, Harrill Lab (AID 2283984)
# Summary of the method: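 MCF-7 cells in phenol red-free DMEM + 10% charcoal-stripped FBS, eight-point dilution series, 6 h exposure. Caspase-3/7 activation imaged by high-content imaging with CellEvent Caspase 3/7 Green; bidirectional fit versus DMSO baseline.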
# [11] = CCTE_Harrill_HTTr_Apoptosis_PRF_DMEM_12hr: (Pilot) CCTE's 12-hour Apoptosis Assessment for the High-Throughput Transcriptomics (HTTr) Platform, in MCF-7 cells cultured in phenol red-free DMEM + 10% charcoal-stripped fetal bovine serum, Harrill Lab (AID 2283985)
# Summary of the method: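 MCF-7 cells in phenol red-free DMEM with 10% charcoal-stripped FBS, eight-point dilution series, 12 h exposure. Caspase-3/7 activation imaged by high content imaging with CellEvent Green reagent; bidirectional fit vs DMSO.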
# [12] = CCTE_Harrill_HTTr_Apoptosis_PRF_DMEM_24hr: (Pilot) CCTE's 24-hour Apoptosis Assessment for the High-Throughput Transcriptomics (HTTr) Platform, in MCF-7 cells cultured in phenol red-free DMEM + 10% charcoal-stripped fetal bovine serum, Harrill Lab (AID 2283986)
# Summary of the method: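 MCF-7 cells in phenol red-free DMEM with 10% charcoal-stripped FBS, exposed 24 h across an eight-point dilution series. Caspase-3/7 activation imaged with CellEvent Green by high content imaging; bidirectional fitting against DMSO.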
# [13] = biological target: Thyroid hormone receptor alpha (Rattus norvegicus) + Thyroid hormone receptor beta (Rattus norvegicus) (UniProt P18113+P63059); assay: TOX21_TR_LUC_GH3_Antagonist_Followup: Tox21 GH3 Thyroid Hormone Receptor Antagonism Luciferase Follow-Up Assay (AID 2283942; active = hit-call score of the fitted dose curve at least 0.9, where 1 is the maximum)
# Summary of the method: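 Antagonist mode: GH3 cells seeded 1,500/well, compounds at 15 concentrations (92 uM to 5nM final) plus T3 at 1.0 nM final, 24 h at 37C. Luciferase read with ONE-Glo after 30 min at room temperature.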
# THRA (gene 7067) = THRA (gene 7067) (UniProt P10827); assay: TOX21_TRA_COA_Antagonist_Followup_ratio: Tox21 Thyroid Hormone Receptor alpha Antagonism through Coactivator Recruitment Follow-Up Assay, Ratio (AID 2283953; active = hit-call score of the fitted dose curve at least 0.9, where 1 is the maximum)
# Summary of the method: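 520:495 nm emission ratio (excitation 340 nm) reports fluorescein-SRC-2 peptide recruitment to GST-TRα LBD by TR-FRET with Tb anti-GST antibody. Values were normalized to DMSO (0%) and T3 control wells (100%); loss of signal indicated antagonism.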
# THRB (gene 7068) [14] = biological target: THRB (gene 7068) (UniProt P10828); assay: TOX21_TRB_BLA_Antagonist_Followup_ratio: Tox21 Thyroid Hormone Receptor beta Antagonism Beta-lactamase (BLA) Follow-Up Assay, Ratio (AID 2283958; active = hit-call score of the fitted dose curve at least 0.9, where 1 is the maximum)
# Summary of the method: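 HEK293T cells with a GAL4-TRb LBD fusion and UAS-bla reporter, 3,000 cells/well in phenol red-free DMEM with 2% charcoal-stripped FBS. Exposed 18 h at 37C to 11 concentrations in triplicate; CCF4 460:530 nm ratio after 2 h, DMSO-referenced.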
# [15] = TOX21_TRB_BLA_Antagonist_Followup_viability: Viability Assessment in the Tox21 Thyroid Hormone Receptor beta Antagonism Beta-lactamase (BLA) Follow-Up Assay (AID 2283961; active = hit-call score of the fitted dose curve at least 0.9, where 1 is the maximum)
# Summary of the method: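 In the same wells as the reporter read, cell health was gauged by CellTiter-Glo ATP luminescence, with signal loss indicating reduced viability. Cells had been exposed to test compounds for 18 h.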
# THRB (gene 7068) [16] = biological target: THRB (gene 7068) (UniProt P10828); assay: TOX21_TRB_COA_Antagonist_Followup_ratio: Tox21 Thyroid Hormone Receptor beta Antagonism through Coactivator Recruitment Follow-Up Assay, Ratio (AID 2283967; active = hit-call score of the fitted dose curve at least 0.9, where 1 is the maximum)
# Summary of the method: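 Cell-free TR-FRET: GST-TRb LBD (5.0 nM) with fluorescein-SRC-2 peptide (200 nM) and Tb anti-GST antibody (2 nM), 0.10% BSA. 520:495 nm emission ratio normalized to DMSO (0%) and T3 (100%).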
# [17] = biological target: Retinoic acid receptor RXR-alpha (Homo sapiens) (UniProt P19793); assay: TOX21_TR_RXR_BLA_Antagonist_Followup_ratio: Tox21 Thyroid Hormone Receptor beta Retinoid X Receptor alpha (RXRa) Antagonism Beta-lactamase (BLA) Follow-Up Assay, Ratio (AID 2283972; active = hit-call score of the fitted dose curve at least 0.9, where 1 is the maximum)
# Summary of the method: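 Compounds were tested in triplicate at 11 concentrations on RXRa-bla HEK293T cells for 16 h. Substrate cleavage ratio, normalized to DMSO, gave the endpoint.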
# [18] = TOX21_TR_RXR_BLA_Antagonist_Followup_viability: Viability Assessment in the Tox21 Thyroid Hormone Receptor beta Retinoid X Receptor alpha (RXRa) Antagonism Beta-lactamase (BLA) Follow-Up Assay (AID 2283979; active = hit-call score of the fitted dose curve at least 0.9, where 1 is the maximum)
# Summary of the method: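 RXRa-bla HEK293T cells (2,500/well, phenol red-free DMEM, 2% charcoal-stripped FBS) were attached 5 h, then exposed to compounds at 11 concentrations in triplicate for 16 h at 37C. Viability measured by CellTiter-Glo ATP luminescence, bidirectional fitting versus DMSO.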
# [19] = TOX21_PR_LUC_Followup_Agonist_viability: Viability Assessment in the Tox21 HEK293 Progesterone Receptor (PR) Agonism Luciferase Follow-Up Assay (AID 2283941; active = hit-call score of the fitted dose curve at least 0.9, where 1 is the maximum;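 note: loss of signal means cytotoxicity so actives lower viability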)
# Summary of the method: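 HEK293-PR-A-luc cells, kept in 10% charcoal-stripped FBS medium, were treated with compounds for 16 h at 37C. Viability read as cellular ATP by luciferase-coupled luminescence; loss of signal indicates cytotoxicity.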
# Chain of THRB (gene 7068) (P10828 whole entry, looked up, the tested form may be a part): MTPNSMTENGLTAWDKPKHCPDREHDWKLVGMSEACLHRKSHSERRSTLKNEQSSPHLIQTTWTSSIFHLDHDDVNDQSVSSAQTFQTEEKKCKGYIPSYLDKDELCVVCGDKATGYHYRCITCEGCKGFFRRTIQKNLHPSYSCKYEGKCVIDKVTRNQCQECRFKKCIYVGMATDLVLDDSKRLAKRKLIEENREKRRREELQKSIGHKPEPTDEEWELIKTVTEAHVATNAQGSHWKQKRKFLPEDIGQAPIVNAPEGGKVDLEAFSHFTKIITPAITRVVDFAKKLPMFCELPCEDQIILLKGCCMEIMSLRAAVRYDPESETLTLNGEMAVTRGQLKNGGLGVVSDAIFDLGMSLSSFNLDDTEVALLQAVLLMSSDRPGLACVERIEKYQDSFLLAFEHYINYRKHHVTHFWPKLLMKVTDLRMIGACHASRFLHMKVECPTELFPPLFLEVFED
# Chain of Retinoic acid receptor RXR-alpha (Homo sapiens) (P19793 whole entry, looked up): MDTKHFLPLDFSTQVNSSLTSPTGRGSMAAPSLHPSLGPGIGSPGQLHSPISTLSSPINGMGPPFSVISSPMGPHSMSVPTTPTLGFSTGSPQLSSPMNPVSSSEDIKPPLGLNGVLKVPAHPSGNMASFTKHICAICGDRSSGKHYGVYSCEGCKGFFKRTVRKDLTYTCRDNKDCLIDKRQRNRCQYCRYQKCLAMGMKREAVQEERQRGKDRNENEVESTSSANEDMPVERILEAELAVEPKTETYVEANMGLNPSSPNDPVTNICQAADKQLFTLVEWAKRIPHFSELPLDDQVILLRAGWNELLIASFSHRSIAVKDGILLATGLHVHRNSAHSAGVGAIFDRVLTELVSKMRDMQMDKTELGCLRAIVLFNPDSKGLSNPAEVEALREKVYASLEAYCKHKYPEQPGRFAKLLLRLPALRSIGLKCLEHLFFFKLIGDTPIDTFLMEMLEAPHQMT
# Chain of THRA (gene 7067) (P10827 whole entry, looked up, the tested form may be a part): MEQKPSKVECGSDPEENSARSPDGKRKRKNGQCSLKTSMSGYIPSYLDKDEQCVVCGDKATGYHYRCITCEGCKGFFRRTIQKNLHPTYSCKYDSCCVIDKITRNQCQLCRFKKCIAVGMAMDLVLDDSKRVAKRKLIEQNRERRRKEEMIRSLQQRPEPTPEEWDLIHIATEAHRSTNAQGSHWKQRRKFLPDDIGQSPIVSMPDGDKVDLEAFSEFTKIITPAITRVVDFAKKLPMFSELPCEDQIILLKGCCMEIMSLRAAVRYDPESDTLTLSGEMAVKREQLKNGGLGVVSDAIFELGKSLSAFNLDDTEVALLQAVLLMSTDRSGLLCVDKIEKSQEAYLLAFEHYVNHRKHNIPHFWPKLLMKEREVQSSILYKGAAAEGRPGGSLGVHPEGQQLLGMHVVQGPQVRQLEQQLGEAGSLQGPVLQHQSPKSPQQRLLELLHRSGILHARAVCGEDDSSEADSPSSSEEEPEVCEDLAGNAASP
compound,measurement,setting,value
CCNc1nc(Cl)nc(NC(C)C)n1,outcome,[1],inactive
same,outcome,[2],inactive
same,outcome,[3],inactive
same,outcome,[4],inactive
same,outcome,[5],inactive
same,outcome,[6],inactive
same,outcome,[7],inactive
same,outcome,[8],inactive
same,outcome,[9],inactive
same,outcome,[10],inactive
same,outcome,[11],inactive
same,outcome,[12],inactive
CCNc1nc(Cl)nc(NCC)n1,outcome,[1],inactive
same,outcome,[2],inactive
same,outcome,[3],inactive
same,outcome,[4],inactive
same,outcome,[5],inactive
same,outcome,[6],inactive
same,outcome,[7],inactive
same,outcome,[8],inactive
same,outcome,[9],inactive
same,outcome,[10],inactive
same,outcome,[11],inactive
same,outcome,[12],inactive
CCCCNC(=O)n1c(NC(=O)OC)nc2ccccc21,outcome,[13],inactive
same,outcome,THRA (gene 7067),inactive
same,outcome,THRB (gene 7068) [14],inactive
same,outcome,[15],inactive
same,outcome,THRB (gene 7068) [16],inactive
same,outcome,[17],inactive
same,outcome,[18],inactive
C=CC1(C)OC(=O)N(c2cc(Cl)cc(Cl)c2)C1=O (stereo unspecified),outcome,[19],inactive
same,outcome,[1],inactive
same,outcome,[2],inactive
same,outcome,[3],inactive
same,outcome,[4],inactive
same,outcome,[5],inactive
same,outcome,[6],inactive
same,outcome,[7],inactive
same,outcome,[8],inactive
same,outcome,[9],inactive
same,outcome,[10],inactive
same,outcome,[11],inactive
same,outcome,[12],inactive
CO/C=C(/C(=O)OC)c1ccccc1Oc1cc(Oc2ccccc2C#N)ncn1,AC50,[13],3.91 µM (active)
same,outcome,THRA (gene 7067),inactive
same,outcome,THRB (gene 7068) [14],inactive
same,AC50,[15],38.1 µM (active)
same,outcome,THRB (gene 7068) [16],inactive
same,outcome,[17],inactive
same,outcome,[18],inactive
